Assay results from PubChem BioAssay (NCI).
About 83,000 compounds went through this panel and 20% of them were active in at least one assay; those are over-represented in the sample as a whole.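 Compound tested at a single concentration for 48 hours in 96-well plates; a percent growth value below 10 was scored as active.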 Active and inactive are the calls of the source.

Tests used:
Assay in all cases: NCI-60 one-dose screen, 48 h (100 = growth as untreated, 0 = no growth, -100 = all killed)
Conditions in all cases: 10 µM unless noted
SN12C renal = tested on: SN12C renal
UO-31 renal = tested on: UO-31 renal
TK-10 renal = tested on: TK-10 renal
CAKI-1 renal = tested on: CAKI-1 renal
A498 renal = tested on: A498 renal
CCRF-CEM leukemia = tested on: CCRF-CEM leukemia
MOLT-4 leukemia = tested on: MOLT-4 leukemia
SR leukemia = tested on: SR leukemia
RPMI-8226 leukemia = tested on: RPMI-8226 leukemia
OVCAR-8 ovarian = tested on: OVCAR-8 ovarian
OVCAR-5 ovarian = tested on: OVCAR-5 ovarian
OVCAR-4 ovarian = tested on: OVCAR-4 ovarian
SK-OV-3 ovarian = tested on: SK-OV-3 ovarian
IGROV1 ovarian = tested on: IGROV1 ovarian
OVCAR-3 ovarian = tested on: OVCAR-3 ovarian
HS 578T breast = tested on: HS 578T breast
NCI/ADR-RES ovarian = tested on: NCI/ADR-RES ovarian
ACHN renal = tested on: ACHN renal

Measured: growth

CCC(C)[C@@H]1NC(=O)[C@@H]2CCCN2C(=O)[C@H](Cc2ccccc2)NC(=O)[C@@H]2CCCN2C(=O)[C@H](Cc2ccccc2)NC(=O)[C@@H]2CCCN2C(=O)[C@H](Cc2ccccc2)NC1=O (some centres not stated)
inactive: SN12C renal 102% | UO-31 renal 105% | TK-10 renal 104% | CAKI-1 renal 94.1% | A498 renal 108% | CCRF-CEM leukemia 92.7% | MOLT-4 leukemia 89.7% | SR leukemia 83.7% | RPMI-8226 leukemia 85.7% | OVCAR-8 ovarian 113% | OVCAR-5 ovarian 105% | OVCAR-4 ovarian 106% | SK-OV-3 ovarian 103% | IGROV1 ovarian 120% | OVCAR-3 ovarian 126% | HS 578T breast 106% | NCI/ADR-RES ovarian 112%

Cn1cc(-c2nc(-c3c[nH]c4ccccc34)cs2)c2cccnc21
active: A498 renal -0.249% | CCRF-CEM leukemia 7.02% | OVCAR-3 ovarian 7.04%
inactive: SN12C renal 52.7% | UO-31 renal 43.8% | TK-10 renal 44% | ACHN renal 56.8% | CAKI-1 renal 29.7% | MOLT-4 leukemia 19.9% | SR leukemia 23% | RPMI-8226 leukemia 14.4% | OVCAR-8 ovarian 37.9% | OVCAR-5 ovarian 54.4% | OVCAR-4 ovarian 45.5% | SK-OV-3 ovarian 38.7% | IGROV1 ovarian 44.5% | HS 578T breast 38.6% | NCI/ADR-RES ovarian 20.4%

CN(C)CC(=O)Nc1ccc(Cn2nnc3c2C(=O)c2nnn(Cc4ccc(NC(=O)CN(C)C)cc4)c2C3=O)cc1
inactive: CAKI-1 renal 41.9% | NCI/ADR-RES ovarian 88.6%
active: SN12C renal -47.3% | TK-10 renal -14.2% | ACHN renal -15.9% | A498 renal -91.3% | CCRF-CEM leukemia -32.9% | RPMI-8226 leukemia -34% | OVCAR-8 ovarian -31.6% | OVCAR-5 ovarian -35.7% | OVCAR-4 ovarian -94.9% | SK-OV-3 ovarian -44% | IGROV1 ovarian -74.4% | OVCAR-3 ovarian -59.1% | HS 578T breast 7.7%

O=C1CC(c2nc3ccccc3s2)CN1C1CCCCC1 (configuration not stated)
inactive: SN12C renal 93.5% | UO-31 renal 70.5% | TK-10 renal 121% | CAKI-1 renal 89.1% | A498 renal 73.2% | CCRF-CEM leukemia 100% | MOLT-4 leukemia 90.9% | SR leukemia 97.1% | RPMI-8226 leukemia 98.4% | OVCAR-8 ovarian 95.4% | OVCAR-5 ovarian 99.8% | OVCAR-4 ovarian 94.1% | SK-OV-3 ovarian 91.6% | IGROV1 ovarian 95% | OVCAR-3 ovarian 101% | HS 578T breast 98.9% | NCI/ADR-RES ovarian 89.4%

CC1=C(NCCN2CCCC2)C(=O)c2c(OCc3ccc(F)c(Cl)c3)cccc2C1=O
inactive: SN12C renal 71.2% | TK-10 renal 69.1% | ACHN renal 83.8% | CAKI-1 renal 50.2% | A498 renal 38.7% | CCRF-CEM leukemia 40.6% | MOLT-4 leukemia 44.3% | RPMI-8226 leukemia 50.4% | OVCAR-8 ovarian 74.8% | OVCAR-5 ovarian 72.7% | OVCAR-4 ovarian 70.5% | SK-OV-3 ovarian 93.7% | IGROV1 ovarian 67.6% | OVCAR-3 ovarian 84% | HS 578T breast 79.7% | NCI/ADR-RES ovarian 75.2%
active: SR leukemia -14.3%

O=C1CC(c2nc3ccccc3[nH]2)CN1C1CCCCC1 (configuration not stated)
inactive: SN12C renal 108% | UO-31 renal 78.4% | TK-10 renal 99.6% | ACHN renal 106% | CAKI-1 renal 94.2% | A498 renal 79.7% | CCRF-CEM leukemia 111% | MOLT-4 leukemia 102% | SR leukemia 97.4% | RPMI-8226 leukemia 106% | OVCAR-8 ovarian 95.2% | OVCAR-5 ovarian 108% | OVCAR-4 ovarian 102% | SK-OV-3 ovarian 101% | IGROV1 ovarian 108% | OVCAR-3 ovarian 110% | HS 578T breast 102% | NCI/ADR-RES ovarian 94.2%

COc1ccc(-c2cnoc2-c2cc(OC)c3c(c2)OCCO3)cc1
inactive: UO-31 renal 39.6% | TK-10 renal 71.8% | ACHN renal 21.1% | CAKI-1 renal 33.5% | OVCAR-5 ovarian 31.9% | OVCAR-4 ovarian 50.4% | SK-OV-3 ovarian 11.7% | IGROV1 ovarian 29.2% | HS 578T breast 45.7%
active: SN12C renal 9.42% | A498 renal -8.01% | CCRF-CEM leukemia -7.11% | MOLT-4 leukemia 6.08% | SR leukemia 3.75% | RPMI-8226 leukemia -8.88% | OVCAR-8 ovarian 9.43% | OVCAR-3 ovarian -18.6% | NCI/ADR-RES ovarian 3.01%

CCCCCN(CCCCC)CCC[C@@H](C)[C@H]1CC[C@H]2[C@@H]3[C@H](OCCCN)C[C@@H]4C[C@H](OCCCN)CC[C@]4(C)[C@H]3C[C@H](OCCCN)[C@]12C
inactive: SN12C renal 54.3% | UO-31 renal 65.2% | ACHN renal 54.7% | CAKI-1 renal 75.8% | A498 renal 92.8% | CCRF-CEM leukemia 15.3% | MOLT-4 leukemia 41.1% | SR leukemia 19.2% | OVCAR-8 ovarian 55.3% | OVCAR-5 ovarian 66.2% | OVCAR-4 ovarian 85.2% | SK-OV-3 ovarian 93.2% | IGROV1 ovarian 29.6% | OVCAR-3 ovarian 107% | HS 578T breast 66.9% | NCI/ADR-RES ovarian 76%
active: RPMI-8226 leukemia -17.7%

COc1ccc(/C=C2\N=C3Sc4cc(Cl)ccc4C(=O)N3C2=O)cc1
inactive: SN12C renal 96.3% | UO-31 renal 65% | TK-10 renal 107% | ACHN renal 92.1% | CAKI-1 renal 73.8% | CCRF-CEM leukemia 93.4% | MOLT-4 leukemia 93.6% | SR leukemia 88.4% | RPMI-8226 leukemia 101% | OVCAR-8 ovarian 94.6% | OVCAR-5 ovarian 98.1% | OVCAR-4 ovarian 103% | SK-OV-3 ovarian 98.1% | IGROV1 ovarian 107% | OVCAR-3 ovarian 104% | HS 578T breast 102% | NCI/ADR-RES ovarian 106%

O=C(CCCN1CCOCC1)Nc1ccc(Cn2nnc3c2C(=O)c2nnn(Cc4ccc(NC(=O)CCCN5CCOCC5)cc4)c2C3=O)cc1
inactive: UO-31 renal 103% | TK-10 renal 116% | ACHN renal 97.9% | CAKI-1 renal 88.6% | A498 renal 102% | SR leukemia 10.6% | RPMI-8226 leukemia 37.5% | OVCAR-8 ovarian 38.5% | OVCAR-5 ovarian 121% | SK-OV-3 ovarian 92.1% | HS 578T breast 101% | NCI/ADR-RES ovarian 102%
active: SN12C renal -40.7% | CCRF-CEM leukemia -3.08% | MOLT-4 leukemia -21.5% | OVCAR-4 ovarian -65.7% | IGROV1 ovarian 3.22% | OVCAR-3 ovarian -1.11%

COc1ccccc1-c1ccc2c(N)c(C(=O)c3ccc4c(c3)OCO4)sc2n1
active: SR leukemia 9.21%
inactive: SN12C renal 64.2% | UO-31 renal 78.5% | TK-10 renal 73.8% | ACHN renal 88.6% | CAKI-1 renal 70.2% | A498 renal 60.1% | CCRF-CEM leukemia 60.2% | MOLT-4 leukemia 36.6% | RPMI-8226 leukemia 62.2% | OVCAR-8 ovarian 73.8% | OVCAR-5 ovarian 87.7% | OVCAR-4 ovarian 95.7% | SK-OV-3 ovarian 78.3% | IGROV1 ovarian 78.1% | OVCAR-3 ovarian 69.8% | HS 578T breast 87.6% | NCI/ADR-RES ovarian 38.7%

CC1=C(NCCN2CCCC2)C(=O)c2c(OCc3ccc(C(F)(F)F)cc3)cccc2C1=O
inactive: SN12C renal 86.1% | UO-31 renal 62.1% | TK-10 renal 91.8% | ACHN renal 92.6% | CAKI-1 renal 59.9% | MOLT-4 leukemia 12.2% | RPMI-8226 leukemia 29.7% | OVCAR-8 ovarian 77% | OVCAR-5 ovarian 90.1% | OVCAR-4 ovarian 84.7% | SK-OV-3 ovarian 95.6% | IGROV1 ovarian 89.1% | OVCAR-3 ovarian 83.6% | HS 578T breast 87.6% | NCI/ADR-RES ovarian 87.5%
active: CCRF-CEM leukemia 1.19% | SR leukemia -15.7%
